This passage reports inhibition results from PubChem BioAssay AID651821 (The Scripps Research Institute Molecular Screening Center, 2012).

The structures appear in SMILES notation. Hit rate of the full screen: of about 370,000 compounds, about 4,700 (1.3%) were called active. This excerpt belongs to a sample that is enriched for actives. Unmarked numbers belong to inactive results.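 Rule for the calls: active = inhibition above the plate cutoff, the mean of all test compounds on that plate plus 3 SD (cut at about 35% in these data); inactive = the rest.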

This experiment in a line: binders of r(CAG) RNA repeats, primary screen, biochemical, fluorescence (AID 651821).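 Note: 0% = DMSO alone and 100% = 100 µM mitoxantrone as full dye displacement; higher means more dye released from RNA so lower well fluorescence.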 As to conditions: r(CAG) RNA repeat, TO-PRO-1 dye displacement fluorescence; at 3 µM; active compounds read high.
On to `O=C(c1cccc(C(F)(F)F)c1)N1CC[C@H]2[C@H](CCCN2Cc2cc(F)cc(F)c2)C1`, for which the inhibition was -2.78%. Take `CC(=NNC(N)=O)c1ccc(Cl)c(-n2cccc2)c1`: the inhibition is 1.94%. Turning to `CCOC(=O)[C@H]1Nc2ccc(Cl)cc2[C@@H]2[C@H]1C1CC(c3ccccc31)N2C(=O)OCc1ccccc1` (some centres undefined), the inhibition was 8.62%. As for `O=C(N/N=C/c1sc(N2CCCCC2)nc1-c1cccs1)c1cccnc1`, the inhibition is 5.88%. `Cc1ccc(C)c(Cn2nnc3c(=O)[nH]c(C(=O)Nc4ccc(F)cc4)nc32)c1`: the inhibition is 60.2% (active). The result for `COc1ccc(CSc2nnc(-c3cccc(C)c3)n2C)cc1` reads -0.02%; that for `COc1ccc(F)cc1S(=O)(=O)NCC(c1ccc2c(c1)OCO2)N1CCN(C)CC1` (centres undefined), -3.68%; that for `Cc1cc(C)nc(NS(=O)(=O)c2ccc(N/C=C\C(=O)c3cccs3)cc2)n1`, 10.2%. Turning to `COc1cccc(Cn2cc(COC(=O)Nc3ccc(F)cc3)nn2)c1`, the inhibition is 0.76%.

Turning to `COc1ccc(NS(=O)(=O)c2ccc(C(=O)Nc3c(C)n(C)n(-c4ccccc4)c3=O)cc2)cc1`, the inhibition is 10.7%.

With `CCOC(=O)C1Sc2[nH]c(=O)sc2C(c2ccc(Cl)cc2)C1C(=O)OCC` (centres undefined), the inhibition was 24.3%. With `COCc1cc(N2CCN(C(=O)OC(C)(C)C)C[C@@H]2C)ccc1N1CCN(Cc2ccccc2)[C@H](C)C1`, the inhibition was 3.76%.

For the compound `Cc1ccc(SC(CC(=O)c2ccc(C(C)(C)C)cc2)C(=O)O)cc1` (centres undefined), the inhibition was 42.9% (active). `O=C(CCCCCN1C(=O)C2C3C=CC(C3)C2C1=O)Nc1ccccc1` (centres undefined): the inhibition was -0.35%. Next, `O=C(CSCc1ccc([N+](=O)[O-])cc1)Nc1cccc(C(=O)Nc2ccccc2C(=O)O)c1`: 67.2% (active). Regarding `Cc1c(Cl)c([N+](=O)[O-])nn1Cc1ccc(C(=O)N/N=C\c2cc(Cl)ccc2O)o1`, the inhibition is 7.06%. `Fc1cccc(Cc2c(-c3ccc(Cl)cc3)nc3ccc(Cl)cn23)c1`: the inhibition was 20.9%.

With `O=S1(=O)c2ccc(N3CCN(Cc4ccccc4F)CC3)cc2Oc2ccccc2CN1Cc1cn(Cc2ccc(Cl)cc2)nn1`, the inhibition was 12.5%.

Take `Cc1cc(NCCc2c[nH]c3ccccc23)ccc1Oc1cccnc1`: the inhibition is 7.17%. Take `C[C@H](C(=O)N(C)c1ccccc1)[C@@H](O)c1ccc2ccccc2c1`: the inhibition is 1.73%.

Consider `COc1cccc(CNCCc2c[nH]c3ccccc23)c1OCc1ccccc1F`, for which the inhibition is 4.43%. Regarding `O=C(COC(=O)c1ccc(NS(=O)(=O)c2cccs2)cc1O)Nc1ccc(F)cc1`, the inhibition was 43.1% (active). Regarding `Cc1ccc(-c2csc(NCCc3nc4cc(Cl)c(Cl)cc4n3CCOCCO)n2)cc1`, the inhibition was 17.1%. Regarding `O=C1CCC2(CCC(c3ccc(Cl)cc3)CC2)N1CCO` (centres undefined), the inhibition was 0.01%.

As for `COc1ccccc1CCn1cnc(-c2ccccc2)c1C(C)C`, the inhibition was -1.16%.

As to `Cc1cc(C(=O)NN=C/C=C/c2ccco2)n[nH]1`, the inhibition is 12%. Consider `COC(=O)[C@]12C[C@H](CC(=O)NCC34CC5CC(CC(C5)C3)C4)C(=O)N(Cc3ccc(Cl)cc3Cl)C1=C[C@H](COCc1ccccc1)O[C@@H]2C`, for which the inhibition is 10.5%. In the case of `COc1cc(=O)[nH]c(=O)n1C(=O)Cc1ccccc1`, the inhibition was 5.86%. `COC(=O)c1sccc1NC(=O)CSc1ccccc1NS(=O)(=O)c1cc(Cl)ccc1Cl`: the inhibition is 59.2% (active).

Take `O=C1Nc2ccccc2C1=NN=Cc1ccco1`: the inhibition is 3.21%.

For the compound `CCOC(=O)c1c(C)nn(-c2ncccc2NC(=O)CCC(=O)O)c1C`, the inhibition was 3.15%. `COc1ccccc1C(=O)NCCC(=O)NN1C(=O)NC2(CCCCC2)C1=O`: the inhibition was -4.93%.

As to `Cc1c(C(=O)Nc2cccc(Cl)c2)cn2c(nc3ccccc32)c1C#N`, the inhibition is 0.68%. Turning to `O=C(OC12CCCN(C1)/C(=C/c1cccnc1)C2)C1CCCC1` (centres undefined), the inhibition was -0.17%. With `Cc1ccc(-n2c(SCC(=O)Nc3ccc(S(=O)(=O)Nc4nccs4)cc3)nnc2-c2cccnc2)cc1`, the inhibition is 60.1% (active).

Turning to `CCOc1ccc(NC(=O)C(C)N2C(=O)c3ccccc3C2=O)cc1` (centres undefined), the inhibition is -4.17%. Consider `COC(=O)[C@]12C[C@H](CC(=O)NCc3cccs3)C(=O)N(CCc3ccc(OC)c(OC)c3)C1=C[C@H](C(C)C)O[C@@H]2C1CC1`, for which the inhibition was 3.01%.

With `CC(C)(C)OC(=O)NCCc1ccccc1/C=C/S(=O)(=O)NCc1ccc(F)cc1`, the inhibition is 3.67%. For the compound `O=C(NCc1ccc(Cl)cc1)C1CCCN(c2nc3ccccc3o2)C1` (centres undefined), the inhibition was 5.58%. On to `COC(=O)Cc1nnn2c1[C@H](C)[C@H](c1ccccc1Br)OCC2`, for which the inhibition is 2.7%. Next, `CCOC(=O)c1csc(NC(=O)Nc2cccc(OC)c2)n1`: 61.3% (active); `CC(CC(=O)N1CCN(c2ccccc2)CC1)S(=O)(=O)c1ccc2c(c1)NC(=O)CS2` (centres undefined): -1.08%. Turning to `CN1C(=O)C(Br)(Br)CC1c1cccnc1` (centres undefined), the inhibition was 1.36%. The result for `C[C@@H]1ON(C)[C@H]2C[C@H]3c4cc(N5CCOCC5)ccc4CCN3C[C@@H]12` reads 0.67%; that for `Cc1ccc(OCc2nnc(SC/C=C/c3ccccc3)n2Cc2ccco2)cc1`, 5.16%. The result for `COc1cc(/C=C/C(=O)OCC(=O)Nc2cccc(Oc3ccccc3)c2)ccc1O` reads 15.1%.

For the compound `Cc1ccc(S(=O)(=O)N2[C@@H](c3cccc4ccccc34)C(C(=O)O)=C[C@H]2C(C)(C)C)cc1`, the inhibition is 50.6% (active). In the case of `O=C(O)C1CC=C(Cl)CC1C(=O)NCc1ccccc1` (centres undefined), the inhibition was 1.32%. As for `O=C(COC(=O)c1cc([N+](=O)[O-])ccc1NCc1ccccc1)NC1CCCCC1`, the inhibition was -1.88%. Next, `CCCCCNC(=O)C(c1ccc(OC)cc1)n1c(=O)c(-c2ccccc2)nc2ccccc21` (centres undefined): 7.62%; `O=c1oc2ccccc2c(NC2CCCCC2)c1NS(=O)(=O)c1ccc(Cl)cc1`: 5.21%; `O=C(N/N=C/c1c(Cl)[nH]c2ccccc12)c1sc2ccccc2c1Cl`: 35.6% (active). Regarding `Cc1nnc(NC(=O)Nc2ccc(Cl)c(Cl)c2)s1`, the inhibition was 41.7% (active).

On to `CN(C)c1ccc(NC(=O)NC2CCCCN(Cc3ccc(Cl)cc3)C2=O)cc1` (centres undefined), for which the inhibition is 5.29%.

For orientation: inhibition means the drop in the measured response relative to a control, in per cent.
